Results: PubChem BioAssay (NCATS)
Records with an inconclusive call do not appear. Activity calls are given as the source filed them. Calls follow the shape of the dose curve; as a rule, active = well fitted inhibition curve with a large enough effect; inconclusive = small, poorly fitted or top-dose-only effect; inactive = flat fitted curve, though single readings scatter. Where a SMILES comes first, the peptide text is derived from it.

Tests used:
Assay in all cases: Cytotoxic Profiling of Annotated Libraries Using Quantitative High-Throughput Screening (AID 1296008); also: nearly all actives have a fitted effect of over 60% in size
Settings in all cases: Five cell lines viability, CellTiter-Glo ATP luminescence, 48-72 h; max response: hits give low values
CRL-7250 = normal cell line; tested on: CRL-7250
Outline: (§1)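 Compounds were pin-transferred onto cells and incubated 48 or 72 hr at 37 degree Celsius, 95% humidity. CellTiter-Glo was added, plates sat 10 min at room temperature, then ATP-coupled luminescence was imaged as the viability read-out.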

HEK293 = tested on: HEK293
Outline: as §1

HaCat = tested on: HaCat
Outline: as §1

KB-3-1 = tested on: KB-3-1
Outline: as §1

NIH3T3 = tested on: NIH3T3
Outline: as §1
% is scaled to controls: 0 for no effect and ±100 for the full control effect; potency is read from the fitted curve at half-maximal effect.

CC1(C)CC[C@]2(C(=O)O)CC[C@]3(C)C(=CCC4[C@@]5(C)C[C@@H](O)[C@H](O)[C@](C)(CO)C5CC[C@]43C)[C@@H]2[C@@H]1O (stereo not given in full)
inactive: outcome (CRL-7250) | max response (HaCat) 1.54% | max response (KB-3-1) -5.13% | outcome (NIH3T3)
active: Potency (HEK293) 7.96 µM

COC(=O)C1=COC(OC2OC(CO)C(O)C(O)C2O)C2C(C)CC(=O)C12O (stereo not given)
inactive: outcome (CRL-7250) | max response (HEK293) 2.83% | max response (HaCat) -24.6% | outcome (KB-3-1) | outcome (NIH3T3)

C=CC(C)(O)CCC1C(C)(O)CCC2C(C)(C)CCCC21C (stereo not given)
inactive: max response (CRL-7250) -9.7% | max response (HEK293) -3.72% | max response (HaCat) 3.9% | max response (KB-3-1) 9.64% | outcome (NIH3T3)

COc1ccc(CCC(=O)O)c(O[C@@H]2O[C@H](CO)[C@@H](O)[C@H](O)[C@H]2O)c1
inactive: outcome (CRL-7250) | max response (HEK293) -2.75% | max response (HaCat) 3.93% | max response (KB-3-1) -5.8% | outcome (NIH3T3)

CC(C)[C@@H](C(=O)O)N1Cc2c(cc(O)c3c2O[C@]2(C3)[C@H](C)CCC3C(C)(C)[C@H](O)[C@H](O)C[C@@]32C)C1=O (stereo not given in full)
inactive: max response (CRL-7250) 2.63% | max response (HEK293) -15% | max response (HaCat) 2.56% | max response (KB-3-1) 3.13% | outcome (NIH3T3)

CC(=O)OC1(C)CC(O)C2(O)C=COC(OC3OC(CO)C(O)C(O)C3O)C12 (stereo not given)
inactive: outcome (CRL-7250) | max response (HEK293) 4.36% | max response (HaCat) 0.0573% | max response (KB-3-1) 3.54% | outcome (NIH3T3)

COc1ccc(C(=O)NCc2cc(C(C)C)no2)cc1OC1CCN(C)CC1
inactive: max response (CRL-7250) -1.84% | max response (HEK293) -4.29% | max response (HaCat) 4.96% | max response (KB-3-1) -1.9% | outcome (NIH3T3)

CC(/C=C/C=C(\C)C(=O)O[C@@H]1O[C@H](CO[C@@H]2O[C@H](CO)[C@@H](O)[C@H](O)[C@H]2O)[C@@H](O)[C@H](O)[C@H]1O)=C\C=C\C=C(C)\C=C\C=C(/C)C(=O)O[C@@H]1C[C@](O)(C(=O)O)C[C@@H](O)[C@H]1OC(=O)/C=C/c1ccc(O)c(O)c1
inactive: max response (CRL-7250) -12.4% | max response (HEK293) 2.1% | max response (HaCat) 1.58% | max response (KB-3-1) 5.86% | outcome (NIH3T3)

CC(C)=CCC[C@](C)(O[C@@H]1O[C@H](CO)[C@@H](O)[C@H](O)[C@H]1O)[C@H]1CC[C@]2(C)[C@@H]1[C@H](O)CC1[C@@]3(C)CC[C@H](O)C(C)(C)C3[C@@H](O[C@@H]3O[C@H](CO)[C@@H](O)[C@H](O)[C@H]3O[C@@H]3O[C@@H](C)[C@H](O)[C@@H](O)[C@H]3O)C[C@]12C (stereo not given in full)
inactive: max response (CRL-7250) -1.6% | max response (HEK293) -1.21% | max response (HaCat) -12.1% | max response (KB-3-1) 8.47% | outcome (NIH3T3)

C=CC(C)(CCC=C(C)C)O[C@@H]1O[C@H](CO)[C@@H](O)[C@H](O)[C@H]1O (stereo not given in full)
inactive: max response (CRL-7250) -23.7% | max response (HEK293) -6.28% | max response (HaCat) -2.03% | max response (KB-3-1) 6.36% | outcome (NIH3T3)

C=CC(C)(CC/C=C(\C)C(=O)OC)OC1OC(COC(=O)CC(C)(O)CC(=O)O)C(O)C(O)C1O (stereo not given)
inactive: max response (CRL-7250) -11.6% | outcome (HEK293) | max response (HaCat) 3.32% | max response (KB-3-1) 1.2% | max response (NIH3T3) -0.702%

C=C[C@H]1[C@H](O[C@@H]2O[C@H](CO)[C@@H](O)[C@H](O)[C@H]2O)OC=C(C(=O)OC)[C@H]1CC=O
inactive: max response (CRL-7250) 3.16% | max response (HEK293) -0.876% | max response (HaCat) 4.35% | outcome (KB-3-1) | outcome (NIH3T3)

CC1(C)C=Cc2c(ccc3c2N=C2C(C)(C)[C@@H]4C[C@]56CCCN5C(=O)[C@@]4(C[C@]23O)NC6=O)O1
inactive: max response (CRL-7250) 3.82% | outcome (HEK293) | max response (HaCat) 3.57% | outcome (KB-3-1) | max response (NIH3T3) -4.67%

O=C1NC(=O)/C(=C/c2cccc(C(F)(F)F)c2)S1
inactive: outcome (CRL-7250) | outcome (HEK293) | max response (HaCat) 3.45% | max response (KB-3-1) -2.21% | max response (NIH3T3) 4.34%

CC1=C(CCC(C)O[C@@H]2O[C@H](CO)[C@@H](O)[C@H](O)[C@H]2O)C(C)(C)CC(O)C1 (stereo not given in full)
inactive: max response (CRL-7250) -1.39% | max response (HEK293) 1.2% | max response (HaCat) -0.421% | max response (KB-3-1) 1.93% | outcome (NIH3T3)

H-DPPDPDRFYGMM-NH2
inactive: outcome (CRL-7250) | max response (HEK293) -1.35% | max response (HaCat) -3.96% | outcome (KB-3-1) | outcome (NIH3T3)

Cc1occc1C(=O)n1ccnc1
inactive: max response (CRL-7250) -1.62% | max response (HEK293) 0.475% | max response (HaCat) 4.32% | max response (KB-3-1) 0.152% | outcome (NIH3T3)

CCC(C)/C=C(C)/C=C/C1=CC2=CC(=O)C(C)(O)C(OC(C)=O)C2CO1 (stereo not given)
inactive: outcome (CRL-7250) | max response (HEK293) -22.7% | max response (HaCat) 4.74% | max response (KB-3-1) -4.84% | outcome (NIH3T3)

CCC(CC)CC1(C(=O)Nc2ccccc2SC(=O)C(C)C)CCCCC1
inactive: outcome (CRL-7250) | max response (HEK293) -10.7% | max response (HaCat) -14% | max response (KB-3-1) 0.494% | outcome (NIH3T3)

CC(C/C=C/C(C)(C)O)C1CCC(C)(O)C(O)C1 (stereo not given)
inactive: outcome (CRL-7250) | max response (HEK293) 2.47% | max response (HaCat) 0.0762% | outcome (KB-3-1) | outcome (NIH3T3)

O=C(NC1Cc2ccccc2N(C[C@@H](O)CO)C1=O)c1cc2cc(Cl)sc2[nH]1 (stereo not given in full)
inactive: max response (CRL-7250) -1.76% | max response (HaCat) -0.0172% | max response (KB-3-1) 3.62% | outcome (NIH3T3)
active: Potency (HEK293) 16.4 µM

CC(=O)NC(Cc1ccccc1)C(=O)NC(C(=O)O)C(C)C (stereo not drawn) (Ac-Phe-Val-OH; configuration not given here)
inactive: max response (CRL-7250) -0.555% | outcome (HEK293) | max response (HaCat) -2.09% | max response (KB-3-1) 4.23% | max response (NIH3T3) 4.03%

CC[C@@H](Nc1c(Nc2cccc(C(=O)N(C)C)c2O)c(=O)c1=O)c1ccc(C)o1
inactive: outcome (CRL-7250) | max response (HEK293) 0.867% | max response (HaCat) -4.91% | outcome (KB-3-1) | outcome (NIH3T3)

COC(=O)c1ccc(OC)cc1O[C@@H]1O[C@H](CO[C@@H]2OC[C@@H](O)[C@H](O)[C@H]2O)[C@@H](O)[C@H](O)[C@H]1O
inactive: max response (CRL-7250) -0.542% | max response (HEK293) -1.51% | max response (HaCat) -6.53% | outcome (KB-3-1) | outcome (NIH3T3)

CCC/C=C1\OC(=O)C2=C1CCC(O)C2O (stereo not given)
inactive: outcome (CRL-7250) | max response (HEK293) 1.42% | max response (HaCat) 3.9% | max response (KB-3-1) 0.969% | outcome (NIH3T3)

C=C(C(=O)O)[C@H]1C[C@]2(C)C(=O)CC[C@]23O[C@H]1C[C@@H]3C
inactive: max response (CRL-7250) -1.57% | max response (HEK293) -7.61% | max response (HaCat) 1.8% | max response (KB-3-1) 4.05% | outcome (NIH3T3)

C[C@H]1[C@H](C)CC[C@]2(C(=O)O)CC[C@]3(C)C(=CCC4[C@@]5(C)C[C@@H](O)[C@H](O)C(C)(C)C5CC[C@]43C)[C@H]12 (stereo not given in full)
inactive: outcome (CRL-7250) | max response (HEK293) 3.03% | max response (HaCat) -6.87% | max response (KB-3-1) -2.55% | outcome (NIH3T3)

CC1CC=C2C1CC1(O)C(=O)CC2(C)C1(C)CO (stereo not given)
inactive: outcome (CRL-7250) | max response (HEK293) -7.63% | max response (HaCat) 4.08% | outcome (KB-3-1) | outcome (NIH3T3)

c1ccc2c(Nc3nnc(-c4ccncc4)s3)cccc2c1
inactive: max response (CRL-7250) 3.08% | outcome (HEK293) | max response (HaCat) -11.3% | max response (KB-3-1) 9.81% | max response (NIH3T3) -0.252%

COc1ccc2c(c1)N1C(=O)C[C@@]34C=CC[N@+]5([O-])CC[C@H]2[C@H](CC3)[C@@]145
inactive: max response (CRL-7250) 0.465% | outcome (HEK293) | max response (HaCat) 0.691% | outcome (KB-3-1) | max response (NIH3T3) -2.66%

CC1OC(O[C@@H]2[C@@H](O)[C@H](OC(=O)[C@]34CCC(C)(C)C[C@H]3C3=CCC5[C@@]6(C)CC[C@H](O[C@@H]7O[C@H](C(=O)O)[C@@H](O)[C@H](O[C@@H]8OC[C@@H](O)[C@H](O)[C@H]8O)[C@H]7O[C@@H]7O[C@H](CO)[C@H](O)[C@H](O)[C@H]7O)[C@@](C)(C=O)C6CC[C@@]5(C)[C@]3(C)C[C@H]4O)O[C@H](C)[C@@H]2OC2OC(C)C(OC3OCC(O)C(O)C3O)C(O)C2O)C(O)C(O)C1O (stereo not given in full)
inactive: max response (CRL-7250) 4.06% | max response (HEK293) -14.3% | max response (HaCat) -4.11% | max response (KB-3-1) -3.93% | outcome (NIH3T3)

CC1=C2CC3C(CCC3(C)O)C(C)(O)CC2OC1=O (stereo not given)
inactive: max response (CRL-7250) -2.15% | outcome (HEK293) | max response (HaCat) 3.12% | max response (KB-3-1) 6.46% | max response (NIH3T3) -16.4%

CC(=O)OC1C(C)C2C(OC3OC(CO)C(O)C(O)C3O)OC=C(C(=O)O)C2C1OC(=O)c1ccccc1 (stereo not given)
inactive: outcome (CRL-7250) | max response (HEK293) 1.6% | max response (HaCat) -7.28% | outcome (KB-3-1) | outcome (NIH3T3)

C/C(=C\CC/C(C)=C/CC[C@]1(C)CCc2cc(O)cc(C)c2O1)CC/C=C(\C)C(=O)O
inactive: max response (CRL-7250) 0.272% | max response (HEK293) -1.65% | max response (HaCat) 4.26% | max response (KB-3-1) -3.09% | outcome (NIH3T3)

C[C@]12CC/C(=N\OCC(=O)O)C=C1CC[C@@H]1[C@@H]2[C@@H](O)C[C@@]2(C)[C@H]1CC[C@]2(O)C(=O)CO
inactive: max response (CRL-7250) -6.4% | outcome (HEK293) | max response (HaCat) 2.89% | outcome (KB-3-1) | max response (NIH3T3) -9.49%

CC(C)=C1C[C@@]2(C)C(=CC1=O)CC[C@@H](O)[C@@H]2C
inactive: max response (CRL-7250) -13.6% | outcome (HEK293) | max response (HaCat) -1.2% | max response (KB-3-1) 3.47% | max response (NIH3T3) -19.7%

CC(=O)[C@@H]1C[C@H](C(C)(C)O[C@@H]2O[C@H](CO)[C@@H](O)[C@H](O)[C@H]2O)CC[C@@]2(CO)OC(=O)C[C@@H]12
inactive: max response (CRL-7250) -8.92% | max response (HEK293) 0.131% | max response (HaCat) 4.13% | max response (KB-3-1) 1.24% | outcome (NIH3T3)

CC(NC(=O)CC(=O)O)C(=O)Nc1ccccc1C(N)=O (stereo not given)
inactive: max response (CRL-7250) -2.72% | max response (HEK293) 2.48% | max response (HaCat) -2.92% | max response (KB-3-1) 3.19% | outcome (NIH3T3)

C[C@@H]1O[C@@H](O[C@H]2[C@@H]3C=CO[C@@H](O[C@@H]4O[C@H](CO)[C@@H](O)[C@H](O)[C@H]4O)[C@@H]3[C@@]3(CO)O[C@@H]23)[C@H](OC(=O)/C=C/c2ccc(O)cc2)[C@H](O)[C@H]1O
inactive: max response (CRL-7250) -20.4% | max response (HEK293) -82.6% | max response (HaCat) -0.452% | max response (KB-3-1) -12.9% | outcome (NIH3T3)
